# Source: PubChem BioAssay
# Columns and labels:
# [1] = system: Human papillomavirus type 1a protein E7 (residues 44-93); experiment: HPV1a E7 fragment binders on microarrays, primary screen, biochemical, small-molecule microarray, residues 44-93, 635 nm fluorescence (AID 1108); conditions: small-molecule microarray binding, fluorescence 635 nm; higher = more signal;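 note: E7 fragment applied at 1 µg/mL in TBST for 1 h at 4 C; score combines spot fluorescence with its signal to noise ratio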
# [2] = modulators of HCV replicon luciferase signal, primary screen, HCV replication inhibitor project, Huh7 cells, luciferase reporter (AID 1109); conditions: 48 h, higher = more signal;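 note: huh7 hepatoma cells harbouring a luciferase neomycin HCV replicon reporter; luciferase luminescence as measure of HCV replicon replication; test concentration not given here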
# [3] = target: Left-right determination factor 2 (Homo sapiens) (UniProt O00292); experiment: LEFTY2 binders on small-molecule microarrays, primary screen, biochemical, small-molecule microarray, 635 nm fluorescence scan (AID 1110); conditions: LEFTY2 binding, higher = more signal
# Sequence of Left-right determination factor 2 (Homo sapiens) (O00292 whole entry, looked up): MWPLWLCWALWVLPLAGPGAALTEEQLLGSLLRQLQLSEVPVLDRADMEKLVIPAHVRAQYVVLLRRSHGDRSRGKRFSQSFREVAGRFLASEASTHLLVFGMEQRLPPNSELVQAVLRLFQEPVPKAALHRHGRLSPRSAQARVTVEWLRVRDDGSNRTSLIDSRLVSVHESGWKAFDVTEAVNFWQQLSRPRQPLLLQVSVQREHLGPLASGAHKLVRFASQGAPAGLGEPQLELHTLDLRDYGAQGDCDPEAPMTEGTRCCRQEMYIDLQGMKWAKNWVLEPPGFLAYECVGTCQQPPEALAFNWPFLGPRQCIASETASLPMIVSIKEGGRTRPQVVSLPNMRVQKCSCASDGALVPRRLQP
# [4] = target: Calmodulin-1 (Homo sapiens) (UniProt P0DP23); experiment: CALM1 binders on microarrays, EGTA buffer, profiling panel, biochemical, small-molecule microarray, Cy5-labelled CALM1 (AID 1111); conditions: Cy5-CALM1 binding fluorescence, higher = more signal;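 note: labelled calmodulin applied in Tris saline Tween buffer holding calcium plus EGTA and DTT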
# [5] = target: Calmodulin-1 (Homo sapiens) (UniProt P0DP23); experiment: calcium-bound CALM1 binders on microarrays, profiling panel, artefact control for SMM control-protein annotation, biochemical, small-molecule microarray, Cy5-labelled CALM1, plus calcium (AID 1112); conditions: Cy5-CALM1 binding fluorescence, higher = more signal;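 note: score merges spot fluorescence with signal to noise from triplicate slides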
# [6] = small-molecule microarray binders of probe aWnt5a, primary screen, biochemical, biotinylated probe, 635/667 nm fluorescence (AID 1113); conditions: higher = more signal;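 note: score merges 667 nm fluorescence intensity with signal-to-noise per printed feature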
# [7] = small-molecule microarray binders of probe aShh, primary screen, biochemical, biotinylated probe, 635/667 nm fluorescence (AID 1114); conditions: higher = more signal;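 note: probe is biotin-labelled aShh protein from a stem cell growth factor screen; measures binding of labelled protein to compounds printed on the slide; score merges feature fluorescence at 667 nm with signal-to-noise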
# [8] = small-molecule microarray binders of probe aNog, primary screen, biochemical, biotinylated probe, 635/667 nm fluorescence (AID 1115); conditions: higher = more signal;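 note: probe is biotinylated aNog protein used at 0.15 µg/mL for 1 h at 4 C; z-score combines 667 nm fluorescence of each spot with its signal to noise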
# [9] = target: Torsin-1A-interacting protein 1 (Homo sapiens) (UniProt Q5JTV8); experiment: LAP1 binders from COS7 cell lysate, primary screen, small-molecule microarray, 635/667 nm fluorescence (AID 1116); conditions: COS7-hLAP1 lysate binding, 635 nm fluorescence, higher = more signal
# Sequence of Torsin-1A-interacting protein 1 (Homo sapiens) (Q5JTV8 whole entry, looked up): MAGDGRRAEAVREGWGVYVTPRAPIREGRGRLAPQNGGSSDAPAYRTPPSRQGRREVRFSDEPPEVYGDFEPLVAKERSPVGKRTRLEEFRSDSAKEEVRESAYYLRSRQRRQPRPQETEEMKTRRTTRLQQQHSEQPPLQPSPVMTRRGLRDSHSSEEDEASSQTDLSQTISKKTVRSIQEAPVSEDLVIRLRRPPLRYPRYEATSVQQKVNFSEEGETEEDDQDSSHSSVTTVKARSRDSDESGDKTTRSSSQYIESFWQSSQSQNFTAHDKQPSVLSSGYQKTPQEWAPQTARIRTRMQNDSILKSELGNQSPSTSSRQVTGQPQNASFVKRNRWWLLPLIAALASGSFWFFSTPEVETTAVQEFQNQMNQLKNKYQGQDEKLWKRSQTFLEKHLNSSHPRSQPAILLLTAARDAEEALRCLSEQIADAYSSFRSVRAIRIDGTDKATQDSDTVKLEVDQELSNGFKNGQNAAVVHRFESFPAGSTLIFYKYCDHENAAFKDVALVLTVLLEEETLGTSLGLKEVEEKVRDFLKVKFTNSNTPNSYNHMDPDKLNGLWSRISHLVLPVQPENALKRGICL
# [10] = target: Alpha-bungarotoxin (Bungarus multicinctus) (UniProt P60615); experiment: alpha-bungarotoxin binders on microarray, profiling panel, artefact control for SMM control protein annotation, biochemical, small-molecule microarray, Alexa647 label, 635/667 nm fluorescence (AID 1117); conditions: alpha-BTX-A647 binding fluorescence, higher = more signal
# Sequence of Alpha-bungarotoxin (Bungarus multicinctus) (P60615 whole entry, looked up): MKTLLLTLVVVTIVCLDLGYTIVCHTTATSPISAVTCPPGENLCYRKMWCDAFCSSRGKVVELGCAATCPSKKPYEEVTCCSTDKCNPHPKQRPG
Structure (SMILES),composite z-score [1],z-score [2],composite z-score [3],composite z-score [4],composite z-score [5],composite z-score [6],composite z-score [7],composite z-score [8],composite z-score [9],composite z-score [10]
O=C(CS)NCCCCCNC(=O)[C@H]1C[C@H]2C(=O)N3CCC[C@H]3C(=O)N2[C@H]1c1cccc(OCCO)c1,0.435,0.235,0.691,-0.8,-1,0.128,-0.138,-0.347,1.22,1.55
COc1ccc(COC(=O)NN=C2C[C@@H](O)[C@@H](O)[C@@H]3[C@@H]4C(=O)N(c5ccc(F)cc5F)C(=O)[C@@H]4CC[C@@H]23)cc1,-0.0514,-0.76,-0.151,0.0539,-0.325,-0.096,-0.221,0.041,0.599,0.626
N#Cc1ccc(NN2C(C(O)c3cccc4ccccc34)C=CC3C(=O)N(c4ccccc4)C(=O)C32)cc1 (stereo not given),1.48,0.148,0.221,1.74,0.164,0.139,0.23,0.837,0.365,1.09
CC(CCN1CCc2nc(-c3ccccc3)c(-c3ccccc3)cc2C1)=NO[C@@H](C)c1cn([C@H](CO)Cc2ccccc2)nn1,-0.127,-0.985,0.555,0.0845,0.444,-0.139,-0.221,-0.305,-0.273,1.42
O=C1O[C@@H](c2ccccc2)[C@@H](c2ccccc2)N2[C@@H](c3ccc(OCCO)cc3)[C@]3(C(=O)Nc4ccccc43)[C@@H](C(=O)N3CCN(c4ncccn4)CC3)[C@H]12,1.35,-2.4,0.773,0.0357,-0.355,-0.0685,0.0044,0.751,0.96,1.53
COc1ccc(O[C@H]2C=C[C@@H](c3ccccc3)O[C@@H]2COC(=O)CCC(C)=NOC(C)CN2CCCCc3nc(C)c(C)cc32)cc1 (stereo not given in full),0.36,-0.239,-0.106,-0.959,-0.203,-0.157,-0.138,-0.158,0.168,-0.47
C=CC[C@@H]1C=C[C@H](ON=C2c3cc(OC)ccc3O[C@H](c3cccc(OC)c3)[C@H]2O)[C@@H](CO)O1,-0.208,-0.892,0.194,-0.569,-0.319,-0.175,-0.288,0.151,-0.103,1.42
COCCOC(=O)N1C(=O)[C@@]2(c3cc(C#CCNC(N)=O)ccc31)[C@H](c1ccc(O)cc1)N1[C@H](c3ccccc3)[C@H](c3ccccc3)OC(=O)[C@H]1[C@@H]2C(=O)N1CCCCCCC1,1.13,-0.768,0.817,-0.0989,-0.218,-0.0718,0.108,-0.559,0.774,0.413
CO[C@H]1COC(=O)[C@@H]2CCCN2C(=O)[C@@H](C)COC(=O)CC=C[C@@H]1C,-1.03,-0.496,1.2,0.212,-0.823,-0.13,-0.0793,-0.0209,0.626,-1.16
CCCCCN1CC=CC23O[C@@H]4C=CCOC(=O)[C@@H]4[C@H]2C(=O)N(CCCCCCO)[C@@H]3C1=O (stereo not given in full),-0.276,0.417,-2,-0.284,0.168,-0.0417,0.0796,0.293,1.9,-0.729
CC(=O)C[C@H](O)[C@@H](NC(=O)OC(C)(C)C)C(C)C,-2.43,0.479,-0.319,-0.292,-0.327,-0.203,0.0121,-0.0926,-0.547,0.0557
